From PubChem BioAssay AID1903 (Southern Research Specialized Biocontainment Screening …, 2009)
About 1,200 (0.39%) of roughly 310,000 compounds were called active. No rule for the calls is given here. Only a sample is shown. Measured potencies and affinities stand elsewhere.

These molecules were tested against Large T antigen (Simian virus 40) (UniProt P03070) (assay: SV40 large T antigen inhibitors, biochemical (AID 1903)). Details: SV40 large T antigen ATPase/helicase inhibition assay; at 20 µM; hits give high values.
Chain of Large T antigen (Simian virus 40) (P03070 whole entry, looked up): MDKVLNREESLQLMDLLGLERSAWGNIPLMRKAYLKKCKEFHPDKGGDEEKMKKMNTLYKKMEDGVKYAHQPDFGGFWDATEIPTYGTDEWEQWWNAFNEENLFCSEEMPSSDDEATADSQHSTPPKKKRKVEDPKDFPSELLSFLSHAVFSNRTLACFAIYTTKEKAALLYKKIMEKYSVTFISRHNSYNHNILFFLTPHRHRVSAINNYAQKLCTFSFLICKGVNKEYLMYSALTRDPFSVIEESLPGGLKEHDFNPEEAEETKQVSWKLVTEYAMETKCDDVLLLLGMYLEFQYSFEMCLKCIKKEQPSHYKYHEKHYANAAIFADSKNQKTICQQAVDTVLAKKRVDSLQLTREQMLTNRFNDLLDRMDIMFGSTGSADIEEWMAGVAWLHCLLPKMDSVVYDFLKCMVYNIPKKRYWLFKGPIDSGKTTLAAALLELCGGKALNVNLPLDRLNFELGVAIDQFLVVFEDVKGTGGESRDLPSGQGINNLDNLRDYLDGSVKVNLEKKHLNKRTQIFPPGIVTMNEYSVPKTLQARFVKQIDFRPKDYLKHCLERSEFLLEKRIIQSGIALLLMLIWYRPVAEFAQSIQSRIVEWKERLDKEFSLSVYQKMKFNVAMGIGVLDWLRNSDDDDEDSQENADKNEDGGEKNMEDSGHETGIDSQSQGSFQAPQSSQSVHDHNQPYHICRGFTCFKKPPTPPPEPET

inhibition, inactive:
c1ccc2[nH]c(CCCCc3nc4ccccc4[nH]3)nc2c1 5.68%
Nc1ccc2nc(CCCCc3nc4ccccc4[nH]3)[nH]c2c1 32.7%
Nc1cccc(CCc2nc3cc4ccccc4cc3[nH]2)c1 21.5%
c1ccc2[nH]c(CCCc3nc4ccccc4[nH]3)nc2c1 12.5%
O=[N+]([O-])c1ccc2nc(CCCO)[nH]c2c1 -0.4%
Nc1ccc2oc(-c3cccs3)nc2c1 5.03%
c1csc(-c2nc3ccccc3[nH]2)c1 -3.54%
OCCCc1nc2ccccc2[nH]1 13.1%
CCOC(=O)C1=C(COC(=O)/C=C/c2ccc(OC)cc2OC)NC(=O)NC1C (stereo not given) 3.33%
CCc1noc(C)c1C(=O)Oc1ccc(N(C)S(=O)(=O)c2ccccc2)cc1 12.4%
Cc1nn(-c2ccccc2)c(Cl)c1/C=N/NC(=O)c1ccnn1C 19.3%
O=C(O)c1ccc(/C=N/Nc2ccc(F)cc2F)cc1 9.08%
COc1cccc(CC(NC(C)=O)C(=O)NC2CCN(S(=O)(=O)c3ccc(NC(C)=O)cc3)CC2)c1 (stereo not given) 12.6%
COc1ccc(OC)c(N(CC(=O)NCc2ccccn2)S(C)(=O)=O)c1 5.82%
COc1ccc(/C=N/NC(=O)c2ccccc2OC)cc1COc1ccc(C)cc1 1.22%
O=C(c1ccc2c(c1)OCO2)N(c1ccc(F)cc1)C1C=CS(=O)(=O)C1 (stereo not given) -0.44%
CCOc1cc(/C=C/c2ccc3cccc([N+](=O)[O-])c3n2)ccc1O 3.61%
CCOc1cc(/C=C/c2cc(C(=O)O)c3ccccc3n2)ccc1O 31%
COc1ccc(/C=N/NC(=O)c2ccc(=O)n(C)c2)cc1OC 3.81%
CCC(=NC)C1=C(O)CC(c2ccccc2)CC1=O (stereo not given) 3.84%
CCC(=Nc1ccccc1OC)C1=C(O)CC(c2ccccc2)CC1=O (stereo not given) 2.58%
O=C1c2cccnc2C(=O)N1Cc1ccc(S(=O)(=O)NCc2ccco2)cc1 14.4%
N#C/C(=C\c1ccc(Br)s1)C(=O)N1CCN(c2ccccc2)CC1 7.79%
CN(C)C(CNC(=O)c1ccc2nc[nH]c2c1)c1ccccc1 (stereo not given) 12.7%
NC1=NC(=O)/C(=C/c2cccs2)S1 3.51%
NC1=NC(=O)/C(=C\c2cccs2)S1 16.2%
COc1cccc(C(=O)CN(C(=O)c2ccc(Cl)c(Cl)c2)N2C(=O)C3CCCCC3C2=O)c1 (stereo not given) 24.4%
COc1ccccc1C(=O)COC(=O)CCCN=C1NS(=O)(=O)c2ccccc21 11.1%
Nc1cc(-c2ccc(Br)cc2)[nH]n1 8.97%
Oc1ccc(Br)cc1-c1cc(-c2ccccc2)n[nH]1 23.6%
O=C1c2ccccc2CC1Sc1nnc(-c2ccccn2)o1 (stereo not given) 13.2%
CCC(Sc1nnnn1-c1ccccc1)C(=O)NC(C)c1ccccc1 (stereo not given) 1.1%
c1ccc(Nc2ccccc2)cc1 12.1%
Cc1ccc(Nc2ccccc2)cc1 9.98%
CN(Cc1nc(-c2cnccn2)no1)CC(O)c1ccccc1 (stereo not given) 9.11%
COc1ccc(/C(C)=N\NC(=O)CSc2nnc(C)s2)cc1 4.01%
C/C(=N\NC(=O)CSc1nc2ccccc2[nH]1)c1ccncc1 5.69%
COc1cc(/C(C)=N\NC(=O)CSc2nc3ccccc3n2C)ccc1O 25.3%
C/C(=N\NC(=O)CSc1nnc(C)s1)c1ccc(O)cc1 26.9%
Cc1ccc(CNC(=O)c2nn(C)c(C)c2[N+](=O)[O-])cc1 10.1%
O=S(=O)(NCC1CCCN(Cc2ccccc2O)C1)c1cccc2cccnc12 (stereo not given) 21.3%
S=C(NCCSCc1c(Cl)cccc1Cl)Nc1ccccc1 3.66%
O=C(NC(NC1CCS(=O)(=O)C1)C(Cl)(Cl)Cl)c1cccc(Cl)c1 (stereo not given) 26%
S=C(NCc1cccnc1)Nc1ccc2c(c1)OCO2 9.73%
c1cc(CNc2ccc3c(c2)OCO3)ccn1 25.9%
CCN(c1ccc(NC(=O)COC(=O)c2cccs2)cc1)C(C)C 25.9%
O=C(COC(=O)COc1ccccc1[N+](=O)[O-])Nc1cccc(Br)c1 -10.5%
O=C(COC(=O)c1ccc2ccccc2n1)NCc1ccccc1 6.87%
COc1cccc(NC(=O)COC(=O)COc2ccccc2[N+](=O)[O-])c1 7.61%
O=C(COC(=O)c1cccs1)Nc1ccccc1 -1.96%
CCN(CC)c1ccc(NC(=O)COC(=O)/C=C/c2nc3ccccc3s2)cc1 37.1%
CCCCCSc1nnc2c(n1)OC(C)N(C(C)=O)c1ccccc1-2 (stereo not given) 5.71%
N#Cc1nc(COc2ccccc2Cl)oc1NCc1ccco1 15.3%
Cc1cc(C)nc(SCCC(=O)Nc2ccccc2)n1 -11.3%
COc1cccc2cc(C(=O)NNC(=O)c3ccc(Br)cc3)c(=O)oc12 -2.17%
COc1ccc(/C=C/C(=O)Nc2cc(S(=O)(=O)N3CCCCC3)ccc2N2CCCCC2)cc1OC -6.48%
CC/C(=C\C(=O)c1ccncc1)Nc1ccc(Br)cc1 14.6%
Cc1nonc1C(=O)N/N=C/c1ccccc1 -0.19%
O=C(COc1ccccc1C(=O)N/N=C\c1ccc(O)c(O)c1)N/N=C/c1ccc(O)c(O)c1 2.12%
COc1ccc2c(c1)c(C(=O)N/N=C/c1ccc(OC)c(OC)c1)c(C)n2C 13.7%
O=C(N/N=C/c1cccc(O)c1)N/N=C/c1cccc(O)c1 18.6%
COc1ccc2c(c1)c(C(=O)N/N=C/c1cccc(O)c1)c(C)n2C 14.4%
CC(C)(C)c1ccc(/C=N/NC(=O)C2CCCC2)cc1 13.3%
C=C1CC(C(=O)N/N=C/c2ccccc2)C1 5.07%
Cc1nonc1C(=O)N/N=C/c1cccc(O)c1 8.34%
